According to PubChem BioAssay AID1956 (SRMLSC, 2009):
About 10 (0.005%) of roughly 220,000 compounds were called active. Rule as the data show it: active = maximum fold increase above about 1.5; inconclusive = no clear call, values can overlap the other calls; inactive = below that; tested in PC3 cells. Only a sample is shown.

Test: compounds boosting herpes simplex virus growth – fold increase, host cell viability (AID 1956)
Settings: HSV replication augmentation in cells; fold increase: measured here: primary screen fold increase 10 uM, at 10 µM, stronger effect = higher value; maximum fold increase: at 0.098 µM, stronger effect = higher value; viability: measured here: host cell viability series, at 25 µM, stronger effect = lower value
With `C/C(=N\Nc1cccc(C(=O)O)c1)c1ccc2c(c1)Nc1ccccc1S2` the fold increase was 1.22 and the outcome was “inactive”. In the case of `O=C(NCc1ccccc1)c1onc(CSc2ccncc2)c1C(=O)NCc1ccccc1`, the fold increase is reported as 0.71 and the outcome is reported as “inactive”. With `O=C(N/N=C\c1cc(Br)c(Br)o1)C1COc2ccccc2O1` (stereo unspecified) the fold increase was 1.28 and the outcome was “inactive”. In the case of `CC(C)c1cc(CN2CCOCC2)cc(C(C)C)c1O`, the fold increase is reported as 1.06 and the outcome is reported as “inactive”. In the case of `CC(C)=CCc1c(O)c(CC=C(C)C)c2occ(-c3ccc(O)cc3)c(=O)c2c1O`, the fold increase is reported as 0.74 and the outcome is reported as “inactive”. In the case of `CN(C)CCCN(Cc1cc2cc3c(cc2[nH]c1=O)OCCO3)C(=O)NC1CCCCC1`, the fold increase is reported as 0.89 and the outcome is reported as “inactive”. For `C/C(CC(C)C)=N\Oc1nc(C)cc(C)n1`, the fold increase was 0.9 and the outcome was “inactive”. In the case of `COc1ccc(Nc2cc(=O)n(-c3ccccc3)c3c2c(=O)n(C)c(=O)n3C)cc1`, the fold increase is reported as 1.09 and the outcome is reported as “inactive”. In the case of `NC(=O)C1=C[C@@H](c2ccc3c(c2)OCO3)C[C@@H](OCCCCO)O1`, the fold increase is reported as 0.58 and the outcome is reported as “inactive”. For `O=C(NCC1CC1)c1onc(CSc2ccccc2)c1C(=O)NCC1CC1`, the fold increase was 1.02 and the outcome was “inactive”. With `Cc1ccc(S(=O)(=O)N2CCN(C(=O)COC(=O)c3c(C)noc3C)CC2)c(C)c1` the fold increase was 0.83 and the outcome was “inactive”. In the case of `COc1ccc(CN2CC[C@H]3C=CC[C@@H](C(=O)N4CCOCC4)[C@H]3C2=O)cc1OC`, the fold increase is reported as 0.78 and the outcome is reported as “inactive”. In the case of `Brc1ccc(-c2n(-c3ccccn3)c3ccccc3[n+]2-c2ccccn2)cc1`, the fold increase is reported as 1.03 and the outcome is reported as “inactive”. For `Cc1[nH]n(C)c(=O)c1N=Nc1ccc(S(C)(=O)=O)cc1`, the fold increase was 1.01 and the outcome was “inactive”. With `O=C(CC(c1ccccc1)c1cc(Cl)ccc1O)NCCN1CCOCC1` (stereo unspecified) the fold increase was 0.85 and the outcome was “inactive”. In the case of `COC(=O)c1c(-c2ccsc2)oc2ccc(-c3cc(OC)c(OC)c(OC)c3)cc12`, the fold increase is reported as 1.05 and the outcome is reported as “inactive”. In the case of `Cc1cccc(NC(=O)c2ccc([N+](=O)[O-])o2)c1`, the fold increase is reported as 0.66 and the outcome is reported as “inactive”. For `C=CC1C(OC2OC(CO)C(O)C(O)C2O)OC=C(C(=O)OC)C1CC1CC(=O)CC(CC(=O)CCc2ccc(O)cc2)O1` (stereo unspecified), the fold increase was 1.03 and the outcome was “inactive”. For `O=C(N/N=C/c1cccc2cccnc12)[C@H]1C[C@@H]1c1ccccc1`, the fold increase was 0.97 and the outcome was “inactive”. With `COCCn1c(SCC(=O)c2[nH]c(C)c(C(C)=O)c2C)nc2ccccc2c1=O` the fold increase was 0.86 and the outcome was “inactive”. With `CC#CC[N+](C)(C)CCCCCC` the fold increase was 1.26 and the outcome was “inactive”. In the case of `O=C(NCc1ccccc1)C1=C[C@@H](c2ccccc2)C[C@@H](OCCCCO)O1`, the fold increase is reported as 0.94 and the outcome is reported as “inactive”. For `O=C(COc1ccc([N+](=O)[O-])cc1Cl)Nn1cnnc1`, the fold increase was 0.85 and the outcome was “inactive”. For `COc1ccc(/C=C/C(=O)Nc2ccc(C)cc2)cc1S(=O)(=O)N1CCOCC1`, the fold increase was 0.88 and the outcome was “inactive”. With `CC1(C)S[C@@H]2[C@H](NC(=O)COc3ccccc3)C(=O)N2C1C(=O)OCc1ccccc1` (stereo partly specified) the fold increase was 0.86 and the outcome was “inactive”. For `NC(=O)c1nnsc1-c1ccc(-c2snnc2C(N)=O)cc1`, the fold increase was 0.97 and the outcome was “inactive”. With `O=[N+]([O-])C(=c1ccc2c(c1)N1C3=C(CCCC3)CC3CCCCC31N=2)[N+](=O)[O-]` (stereo unspecified) the fold increase was 1.07 and the outcome was “inactive”. In the case of `Cc1ccc(-c2nc(SCC(=O)Nc3ccccc3OC(F)F)c3c(C)c(C(=O)O)sc3n2)cc1`, the fold increase is reported as 0.92 and the outcome is reported as “inactive”.
